# High-throughput results from PubChem BioAssay.
# Most compounds without a hit are left out; they make up all but 4.8% or so of the library.
# CSC inhib = blocks cancer stem cells. AID 2717. inhibition, % at 7.5 µM. cancer stem cell-like cells viability, luminescence. 300,000 compounds, 1.1% hits; in the data active means inhibition above about 75%; tested in HMLE shEcad cells
# Beta apoptosis = beta cell apoptosis inhibition | INS-1E cytokine-induced death, ATP luminescence, 48 h; percent of positive-control rescue, neutral wells zero | protection from apoptosis, % (test concentration not listed) | 300,000 compounds, 0.8% hits | AID 435005;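 active means Every replicate reaches about 75%, or at least half do and their mean reaches it too, limit read from the data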;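 further: 0% = cytokine-treated negative control wells and 100% = positive control rescue; higher means more ATP so stronger rescue from cytokine killing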
# MPTP block = permeability transition pore inhibition; isolated mouse mitochondria, Ca2+ swelling absorbance, 30 min; inhibition, % at 10 µM; 360,000 compounds, 1.4% hits;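 active means inhibition of 50% or more, scaled per plate between neutral and stimulator controls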;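 further: 0% = DMSO wells given calcium and 100% = 1 mM EGTA wells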
# Mdm2 MdmX PPI = inhibitors of human Mdm2/MdmX interaction; O15151+Q00987; SaOS-2 split-luciferase Mdm2/MdmX complementation, luminescence; inhibition, % at 8 µM; 330,000 compounds, 3% hits;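 active means inhibition of at least 50% at 8 µM in the primary screen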
# Calb FLC = C. albicans growth modulation with fluconazole | C. albicans CaCi-2 (fluconazole-resistant clinical isolate) + fluconazole, Alamar Blue growth, 48 h | growth inhibition, % (test concentration not listed) | 300,000 compounds, 0.57% hits | AID 1979;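 active means growth inhibition above about 58% in most replicates, limit read from the data, passing the limit was not always enough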;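 further: all wells also contain fluconazole at 8 µg/ml as a sub-toxic cotreatment; 0% = median of DMSO wells and 100% = median of geldanamycin control wells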
# The depositor's hits bear a star; ? = inconclusive; / = no result shown.
SMILES,CSC inhib,Beta apoptosis,MPTP block,Mdm2 MdmX PPI,Calb FLC
CCc1noc(C)c1C(=O)Nc1cc(S(=O)(=O)N2CCOCC2)ccc1OCC(F)(F)F,/,5,-2,11,-6
COc1cc(NC(=O)CN2C(=O)COc3ccccc32)cc(OC)c1,/,/,0,/,/
COC(=O)C1=NN(C(=O)c2ccc(Cl)cc2)C(O)(c2ccccc2)C1 (stereo unspecified),-4,-8,3,18,59*
CCc1ccccc1Nc1nn2c(=O)c3ccc(C(=O)NCc4ccccn4)cc3nc2s1,83*,9,-1,30,-4
CCC(=O)NC(c1cccs1)c1cc([N+](=O)[O-])c2cccnc2c1O (stereo unspecified),109*,58,0,36,86*
CCN(CC)CCOC(=O)c1ccc(NC(=O)c2ccc(Cl)c(S(=O)(=O)N3CCCCCC3)c2)cc1,77*,4,15,32,25
O=C(c1ccc(-c2ccc(Cl)cc2)o1)N1CCN(c2ccc([N+](=O)[O-])cc2Cl)CC1,43,113*,44,3,-4
CCN(CC)CCN(C(=O)c1ccc2ccccc2c1)c1nc2ccc(OC)cc2s1,12,-2,2,26,99*
COc1ccc([C@H]2[C@H]3C=CC[C@@H](C)[C@@H]3C(=O)N2Cc2ccccc2)cc1Cl,6,-17,-2,34,-13
Cc1cccc(-c2nc(Nc3cccc(O)c3)c3ccccc3n2)c1,81*,-5,4,15,14
O=c1c2c(nc3n1CCCCC3)-c1ccccc1CC21CCCC1,93*,-6,-1,-12,-20
Nc1nnc(SCC(=O)OCC(=O)NC2CCCCC2)s1,92*,4,0,-10,11
OCCCNc1cc(-c2ccccc2)nc2cc(-c3ccc(F)cc3)nn12,83*,18,1,12,8
Cc1ccc(S(=O)(=O)N(C)c2ccc(OC(=O)c3cccs3)cc2)cc1,3,1,-1,9,/
COc1ccc(CCC(C)NCC2CCCCC2)cc1 (stereo unspecified),93*,-7,1,-34,-27
CN(C)CCOC(=O)c1sc2ccccc2c1Cl,-5,2,1,30,110*
Cc1ccc(NS(=O)(=O)c2ccc(Br)cc2)nc1,-2,-9,0,3,24
Cc1ccc(NS(=O)(=O)c2ccc(Cl)s2)nc1,-2,2,-1,6,6
COc1ccc(C(=O)CCN2CCCCCC2)cc1,12,-16,35,8,-5
CCOC(=O)C1=C(C)N=c2s/c(=C/c3cccc([N+](=O)[O-])c3O)c(=O)n2C1c1ccccc1 (stereo unspecified),30,-1,31,45,-4
COC(=O)c1ccc(/C=C/C(=O)c2ccc(OC)cc2)cc1,/,-1,-1,-7,13
CCC1(c2ccccc2)NC(=S)N(c2ccc(C)cc2)N1 (stereo unspecified),/,-1,1,-21,106*
Cc1ccc(C(=O)CC(=O)c2cccc(F)c2)c(O)c1,4,12,2,43,-6
NC(=S)n1[nH]c(-c2ccc([N+](=O)[O-])cc2)c(N=Nc2ccccc2[N+](=O)[O-])c1=O,/,/,44,/,/
CCc1cc(-c2n[nH]c(C)c2-c2ccccc2Cl)c(O)cc1OC,103*,13,1,10,86*
SMILES,CSC inhib,Beta apoptosis,MPTP block,Mdm2 MdmX PPI,Calb FLC
O=C(c1ccc(-n2cccn2)cc1)N1CCc2c([nH]c3ccccc23)C1c1ccccn1 (stereo unspecified),9,9,2,-25,-2
COc1ccc2c(c1)c(C(C)=O)c(C)n2-c1ccccc1,5,-8,0,31,5
Cn1cc(Br)c(C(=O)Nc2sc3c(c2C#N)CCC3)n1,-5,-4,6,-23,-7
Cc1noc(NC(=O)c2ccc(Cl)c(Cl)c2)c1Cl,3,-3,10,25,89*
COc1ccc(-c2noc3c2-c2nc(-c4ccccc4C)sc2CC3)cc1,76*,1,/,41,0
O=C1NC[C@@H](CCCCN2C[C@H](Cc3ccccc3)N(CC3CCCCC3)C(=O)C2=O)N(CC2CCCCC2)C1=O,/,/,0,/,/
O=C(N/N=C/c1ccccc1O)NC12CC3CC(CC(C3)C1)C2,37,7,0,-19,-6
COC(=O)c1[nH]c2ccc(C)cc2c1NC(=O)NC1CCCCC1,-6,3,1,39,-9
CCCCCCCCN1C(=O)[C@H](CC(=O)N2CCCCC2)C[C@@]2(C(=O)OC)CCCCC=C12,/,/,-1,/,/
COc1ccc(/C=N/NC(=O)c2ccc(CSc3nc(C)cc(C)n3)cc2)cc1O,25,0,-1,5,-12
CC(C)Cc1ccc(CN2CCCC(NC(=O)CCN3CCCO3)C2)cc1 (stereo unspecified),4,0,1,10,88*
O=C(N/N=C/c1cc([N+](=O)[O-])ccc1O)C1C2CCCCC21 (stereo unspecified),9,6,/,4,101*
C=CCSc1n[nH]c(-c2ccc(OCCC)cc2)n1,29,1,41,-110,112*
CCN1C(=NCc2cc(OC)c(OC)c(OC)c2)N[C@@H](c2ccccc2)C(C(=O)OC)=C1C,-8,-6,1,20,/
Cc1ccc2nc(N/C(=N/S(=O)(=O)c3ccc(F)cc3)c3ccccc3)sc2c1,21,5,28,-26,12
Cc1ccc(/C=C/C(=O)NCCc2ccccc2)o1,75*,-9,0,-41,3
CC(C)(C)c1ccc(Cn2nnc3c(=O)[nH]c(C4CCCN(C(=O)c5cccs5)C4)nc32)cc1 (stereo unspecified),79*,-3,2,23,12
O=C1C(c2ccccc2)=NCCN1C(c1ccc(F)cc1)c1nc2ccccc2[nH]1 (stereo unspecified),/,/,0,/,/
CCCCn1c(NS(=O)(=O)c2ccc(C)cc2)c(S(=O)(=O)c2ccccc2)c2nc3ccccc3nc21,108*,3,7,/,35
CCOC(=O)/C=C/C(=O)Nc1cccc([N+](=O)[O-])c1,108*,-4,3,4,-10
COc1ccc(-c2sc3ccc(OC)cc3c2C#CCCO)cc1,99*,7,2,11,3
CCCCn1c(N)c(N(CCC(C)C)C(=O)CSc2nc3ccccc3s2)c(=O)[nH]c1=O,/,/,0,/,/
CCn1c(C)nc2cc(C(=O)N/N=C/c3ccc(O)c(O)c3O)ccc21,/,/,1,/,76*
Cc1ccc(NC(=O)NCc2ccccn2)c(C)c1,-5,2,0,6,95*
CCc1ccc(S(=O)(=O)Nc2ccc(O)c3ccccc23)cc1,92*,?,1,34,42
CC1(C)COCN1S(=O)(=O)c1ccc(C(=O)Nc2nnc(-c3ccc(Cl)s3)o2)cc1,44,/,/,15,79*
CC1(C)CN(c2ccccc2)N(C(=O)c2ccc(C#N)cc2)C1=O,91*,-11,-3,7,85*
CN1/C(=C\C(=O)Nc2ccc(Br)cc2)C(C)(C)c2ccccc21,76*,-17,28,6,0
CC(=O)Nc1ccc(S(=O)(=O)Oc2cccc(N3C(=O)C4CC=CCC4C3=O)c2)cc1 (stereo unspecified),4,5,4,27,0
CC1(c2nnnn2-c2ccc3c(c2)OCCO3)CCC(=O)N1CCOc1ccccc1 (stereo unspecified),/,/,1,/,/
